The values that follow come from PubChem BioAssay (NCI).

Assay in all cases: NCI-60 one-dose screen, 48 h (100 = growth as untreated, 0 = no growth, -100 = all killed)
What all share (conditions): 10 µM unless noted

For test [1], the system named is DU-145 prostate.
The test system of test [2] is K-562 leukemia.
Test [3] relates to MALME-3M melanoma.
Test [4] concerns MDA-MB-231 breast.
Test [5] concerns RXF 393 renal.
Test [6] relates to SF-268 CNS.
Test [7] relates to SF-295 CNS.
In test [8] the test system is SF-539 CNS.
Test [9] relates to UACC-257 melanoma.
For test [10], the system named is M14 melanoma.
Test [11] concerns HCT-15 colon.
For test [12], the system named is HT29 colon.
In test [13] the test system is SNB-75 CNS.
The subject of test [14] is SNB-19 CNS.
Test [15] relates to U251 CNS.
The subject of test [16] is PC-3 prostate.
In test [17] the test system is SK-MEL-5 melanoma.
Test [18] deals with UACC-62 melanoma.
Test [19] has as its system LOX IMVI melanoma.
Test [20] has as its system SK-MEL-28 melanoma.

Each structure is given as a SMILES string. This is part of a sample that, as a whole, favours compounds with a hit. Of some 83,000 tested, about 20% had one in any assay.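 Note: values are percent growth. 100 is the growth of untreated cells, values between 100 and 0 indicate rising inhibition; between -100 and 0 indicates cell death.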 Values without a mark were called inactive. The source made the active and inactive calls. How the source made its calls: active means growth percent below 10; inactive means the rest.

As to `Cc1cccc(Cl)c1NC(=O)c1cnc(Nc2cc(N3CCOCC3)cc(S(C)(=O)=O)c2)s1`, the growth in test [1] was -41.1% (active); in test [2], 6.1% (active); in [3], 42.2%; in test [4], 9.71% (active); in test [5], -34.8% (active); in test [6], 25.4%. Further, the growth in test [7] is 53.8%; in [8], 2.23% (active); in test [9] it was 43.2%; in test [10], 42.4%; in test [11] it was 43.3%; in [12] it was -68% (active). In addition, the growth in [13] was -50.1% (active); in [14], 40.5%; in test [15], 50%; in test [16], 44.3%; in [17] it was 57.9%; in test [18], 41.3%. For the same compound, the growth is -58.4% (active) in test [19] and 52.6% in test [20].
Take `Cc1cc(Nc2nc(N[C@@H](C)c3ncc(F)cn3)ncc2Cl)n[nH]1`: the growth in [1] is 99.5%; in [2], 77.6%; in test [3], 56.4%; in test [4] it was 83.8%; in test [5], 24.4%; in test [6], 72%. The growth in test [7] is 94.4%; in [8], 80.8%; in test [9], 71.1%; in test [10] it was 58.7%; in test [11], 58.4%; in test [12], 39.1%. For the same compound, the growth in test [13] is 88.3%; in test [14], 80.9%; in [15], 52.7%; in test [16], 81.8%; in test [17] it was 95.9%; in [18] it was 65%. The growth in [19] was 37.9%; in test [20] it was 87.8%.
In the case of `CC(=O)c1cnc2ccc(-c3cc(Cl)c(O)c(Cl)c3)nc2c1NC1CCC(CN(C)C)CC1` (stereo not given), the growth in test [1] is -5.67% [2.5 µM] (active); in test [2] it was 6.35% [2.5 µM] (active); in test [3], -75.7% [2.5 µM] (active); in test [4], -7.07% [2.5 µM] (active); in [5] it was -75.1% [2.5 µM] (active); in test [6], -24.1% [2.5 µM] (active). The growth in test [7] was -19.2% [2.5 µM] (active); in test [8], -89% [2.5 µM] (active); in test [9] it was -26.4% [2.5 µM] (active); in test [10], -58.4% [2.5 µM] (active); in test [11], 0.375% [2.5 µM] (active); in test [12], 0.58% [2.5 µM] (active). The growth in test [13] is -96.9% [2.5 µM] (active); in test [14], 5.41% [2.5 µM] (active); in test [15] it was -26.6% [2.5 µM] (active); in [16], -12% [2.5 µM] (active); in test [17] it was -86.5% [2.5 µM] (active); in test [18] it was -70.9% [2.5 µM] (active). The results for the growth in test [19] and in test [20] were -61.2% [2.5 µM] (active) and -39.8% [2.5 µM] (active), respectively.
As to `Brc1ccc([I+]c2ccc(Br)cc2)cc1`, the growth in [1] was 52.6%; in test [2] it was 9.03% (active); in test [3], 35.7%; in test [4], 15.1%; in test [5], 40.6%; in [6], -56.7% (active). Further, the growth in [7] was 27.5%; in test [8] it was 27.3%; in [9] it was 27%; in test [10], 10.3%; in [11] it was 49.3%; in test [12], 5.37% (active). The growth in test [13] was -82.2% (active); in test [14], -92.4% (active); in [15] it was -85% (active); in test [16], 24.7%; in test [17] it was -82.9% (active); in test [18] it was 27%. In addition, the results for the growth in [19] and in test [20] were 20.4% and -14.6% (active), respectively.
Regarding `CCNC(=O)C#Cc1ccc2c(C(=Nc3ccc(CN(C)C)cc3)c3ccccc3)c(O)[nH]c2c1`, the growth was 44.3% in test [1]; 9.16% (active) in test [2]; -11.3% (active) in test [3]; 3.36% (active) in test [4]; -33.7% (active) in test [5]; 47.8% in [6]. Moreover, the growth was 59.8% in [7]; -6.1% (active) in [8]; -36.3% (active) in test [9]; -33.7% (active) in test [10]; 27.7% in test [11]; -40% (active) in [12]. Also, the growth was 3.23% (active) in test [13]; 29.5% in [14]; 22.4% in [15]; 44.4% in [16]; 17% in test [17]; -32.5% (active) in test [18]. Besides, the growth in test [19] is -75.7% (active); in test [20], -11.6% (active).
Turning to `COc1cc(NC2CCC(=O)N2c2ccc(Cl)cc2Cl)cc(OC)c1OC` (stereo not given), the growth in test [1] was 103%; in test [2] it was 106%; in test [3], 93.3%; in test [4], 111%; in test [5], 120%; in test [6], 98.7%. In addition, the growth is 101% in test [7]; 101% in test [8]; 99.1% in test [9]; 94.9% in test [10]; 108% in test [11]; 107% in test [12]. The growth in test [13] was 86.5%; in test [14], 101%; in test [15], 97.7%; in test [16] it was 95.9%; in test [17] it was 103%; in test [18], 104%. The growth is 96.6% in test [19] and 104% in test [20].
For the compound `CSc1nc2ncncc2[nH]1`, the growth in test [1] is 112%; in test [2], 93.9%; in test [3], 111%; in test [4], 99.3%; in [5] it was 45.4%; in [6], 105%. Further, the growth in [7] was 81%; in test [8], 89.6%; in test [9], 114%; in [10], 90.7%; in test [11], 101%; in test [12] it was 99.4%. Further, the growth in test [13] was 86.7%; in [14], 100%; in test [15], 101%; in test [16], 106%; in test [17], 101%; in test [18] it was 104%. The growth in test [19] was 97.5%; in [20] it was 75.1%.
As for `CC(C)[C@@H]1CC[C@@H]2[C@@H]1[C@H](OC(=O)/C=C/c1ccccc1)[C@]1(C(C)C)C[C@@H](OC(=O)CO)[C@@]2(C)O1`, the growth is 86% in test [1]; 78.3% in test [2]; 80.3% in test [3]; 77.7% in test [4]; 23.4% in test [5]; 56.8% in [6]. Also, the growth in test [7] is 92.2%; in test [8], 97.1%; in test [9], 84.1%; in test [10] it was 95.8%; in test [11] it was 78%; in test [12], 75%. For the same compound, the growth in test [13] is 38.1%; in test [14], 99%; in test [15], 74.3%; in [16], 30%; in [17], 81.2%; in [18], 84.3%. The growth in test [19] was 81%; in [20], 104%.
